Screening data (PubChem BioAssay)
Most compounds without a hit are left out; they make up all but 11% or so of the library.
VDR inhibitor: inhibitors of human vitamin D receptor; hit rate 0.93% among 400,000; Potency, µM, for the others: max response, negative = inhibition, hits mostly inhibitors; P11473; AID 504847; VDR-SRC2-3 peptide fluorescence polarization, 2 h; also: % is scaled to controls: 0 for no effect and ±100 for the full control effect
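After 23 nl compound addition and a short centrifugation, plates sat for 2 hours at ambient temperature; polarization of fluorescence then indicated loss of VDR binding to peptide SRC2-3.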
BAZ2B block: inhibitors of human BAZ2B bromodomain; Q9UIF8; Potency, µM (series often up to 114 µM), inactives show top-dose activity change, negative = inhibition, usual class: inhibitors; hit rate 4.4% among 360,000; AlphaScreen BAZ2B-H3K14Ac peptide displacement; also: % is scaled to controls: 0 for no effect and ±100 for the full control effect; nearly all actives have a fitted effect of over 60% in size
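Protein-peptide AlphaScreen: BAZ2B 50 nM, b-H3K14Ac 50 nM, 1x PBS pH 7.4 + 0.01% Tween-20. Preincubation 30 min RT; cpd 30 min RT (top 110 uM); beads 20 min RT, light-protected.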
JMJD2A Tudor inh: inhibitors of human JMJD2A Tudor domain. O75164. AlphaScreen JMJD2A-Tudor / H3K4me3 peptide binding. Potency, µM (titrated, usually from 114 µM), inactives show at the top dose activity change, negative = inhibition, hits mostly inhibitors. hit rate 4.4% among 390,000. AID 504339; also: % is scaled to controls: 0 for no effect and ±100 for the full control effect; nearly all actives have a fitted effect of over 50% in size
PLK1 PBD block: inhibitors of human PLK1 polo-box domain binding; P53350; Plk1 PBD binding of FITC phosphopeptide, fluorescence polarization; Potency, µM, inactives show max response, negative = inhibition, hits mostly inhibitors; hit rate 2.8% among 360,000; AID 720504; also: series mostly up to about 57 µM; % is scaled to controls: 0 for no effect and ±100 for the full control effect; nearly all actives have a fitted effect of over 65% in size
G9a block: G9a (human) methyltransferase inhibition; G9a H3K9 monomethylation, AlphaScreen, 2 h; Potency, µM (series often up to 102 µM), for inactives: at the top dose activity, negative = inhibition, hits mostly inhibitors; AID 504332; hit rate 8.8% among 350,000; also: % is scaled to controls: 0 for no effect and ±100 for the full control effect; nearly all actives have a fitted effect of over 75% in size
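AlphaScreen read-out: biotin-H3K9 peptide (500 nM) methylation by 20 nM enzyme with 20 uM SAM, 2 h at room temperature after 15 min compound preincubation; anti-monomethyl H3K9 antibody plus donor/acceptor beads, 10 min dark.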
HP1b binding inh: inhibitors of HP1-beta chromodomain binding to methylated histone tails; AID 540317; AlphaScreen HP1-beta / biotin-H3K9me3 peptide binding; hit rate 0.56% among 390,000; Potency, µM (titrated, usually from 114 µM), for the others: at the highest dose activity change, negative = inhibition, hits mostly inhibitors; also: nearly all actives have a fitted effect of over 70% in size
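HP1-beta protein (50 nM final) preincubated 30 min at room temperature with biotinylated H3(1-18)K9me3 peptide (50 nM) in PBS pH 7.4, 0.01% Tween-20, then compound added for 30 min. AlphaScreen streptavidin donor/nickel chelate acceptor beads (10 ug/mL final), 30 min dark, luminescence read.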
An asterisk follows results filed as active; ? = inconclusive; · = no result shown; [ ] = another dose, or the depositor's remark. Calls follow the shape of the dose curve; as a rule, active = well fitted curve in the direction sought with a large enough effect; inconclusive = small, poorly fitted or top-dose-only effect, or another doubt; inactive = no such curve, though single readings can be large; an effect the other way counts as inactive or inconclusive. Potency is read from the fitted curve at half-maximal effect.

SMILES	VDR inhibitor	BAZ2B block	JMJD2A Tudor inh	PLK1 PBD block	G9a block	HP1b binding inh
CCOc1ccc(OCC(=O)Nc2nccs2)cc1	12%	?	-16%	-8%	35µM*	35%
CCn1cc(Br)c(C(=O)Nc2sc3c(c2C(N)=O)CCCC3)n1	-5%	-17%	-1%	-6%	40%	22%
Cc1ccsc1/C=N/n1c(-c2cc(-c3ccccc3)n[nH]2)n[nH]c1=S	-9%	-12%	?	?	2.5µM*	-3%
C=C(C)C(=O)Nc1ccc(OC(F)(F)C(F)F)c(NC(=O)C(=C)C)c1	-16%	45µM*	79µM*	?	·	56µM*
CCOc1cc(/C=C2\C(=O)N(CCC#N)N=C2C)ccc1OCC(N)=O	-5%	-7%	-7%	19µM*	71µM*	59%
Cc1ccc(-c2noc(-c3ccc(N4CCCC4)c([N+](=O)[O-])c3)n2)cc1	22%	?	-21%	·	-2%[59 µM]	33%
CCOC(=O)c1c(NC(=O)CSc2nnc(-c3ccncc3)n2Cc2ccco2)sc(C)c1C	51%	?	?	-8%	50µM*	-4%
CCc1nc(N)nc(N)c1-c1ccc(Cl)c(N=[N+]=[N-])c1	-25%	·	-19%	-8%	·	2%
O=[N+]([O-])c1cccc(-c2nn(-c3ccccc3)cc2CO)c1	-7%	-21%	-12%	0%	-5%	26%
COc1ccccc1Nc1c2c(nc3ccc(NC(=O)c4ccc(OC)c(OC)c4)cc13)CCCC2	-17%	?	?	·	14µM*	-17%
CCCCCCCSc1nnc(-c2ccccc2N)c(=O)[nH]1	-11%	-15%	-11%	-9%	?	-4%
COc1ccc(-c2cc(-c3cccs3)c(C#N)c(SCC(=O)NCc3ccccc3)n2)cc1	0%	2%[57.1 µM]	0%	1%	1%	31%
CCc1nc2sc3c(N4CCCCC4)ncnc3c2c2c1CCCC2	3%	-1%	3%	·	0%[59 µM]	31%
C#CCOCCOCCOCCNc1nc(N2CCN(C(=O)[C@H](CCCCN)n3cc(CN)nn3)CC2)nc(N2CCN(C(=O)[C@H](CCC(=O)O)n3cc(CN)nn3)CC2)n1	3%	·	?	0%	·	37%
Cc1cc(OCC(O)CN2CCN(c3ccccn3)CC2)cc(C)c1Cl (stereo unspecified)	-15%	?	?	-6%	45µM*	-8%
O=C(COC(=O)c1ccc(S(=O)(=O)N2CCCC2)cc1)Nc1ccc(N2CCOCC2)cc1	?	-24%	-26%[11.4 µM]	9.5µM*	30%[59 µM]	?
O=C(CCNC(=O)Cn1cnc2ccccc2c1=O)NCC1CCCO1 (stereo unspecified)	-15%	4%	-5%	-12%	7%	39%
CC1=C(C(N)=O)C(c2ccco2)C(C(N)=O)=C(C)N1	8%	?	-2%	-4%	56µM*	41%
CNC(=O)CSc1nnc(COc2ccc([N+](=O)[O-])cc2)n1C	14%	56µM*	-6%	-7%	19%[59 µM]	60%
Cc1ccccc1NS(=O)(=O)c1ccc(C(=O)N(C)CC(=O)Nc2ccccc2Br)cc1	-13%	·	-21%	-13%	·	34%
O=S(c1cc(Cl)cc(Cl)c1O)c1cc(Cl)cc(Cl)c1O	40µM*	·	·	?	?	·
CCCCC(=O)N1CCc2cc(OC)c(OC)cc2C1COc1ccc(OC)cc1 (stereo unspecified)	-3%	?	-26%	·	-6%[59 µM]	9%
CCOc1ccccc1NC(=O)COc1coc(CN2CCCc3ccccc32)cc1=O	?	?	?	-3%	50µM*	-20%
O=C(CCn1cccn1)NCc1ccc(Cl)cc1	14%	2%	-1%	·	7%[59 µM]	29%
O=[N+]([O-])c1ccc(-c2csc(Nc3ccccc3)[n+]2Cc2ccccc2)cc1	-1%	40µM*	18µM*	3%	?	16µM*
SMILES	VDR inhibitor	BAZ2B block	JMJD2A Tudor inh	PLK1 PBD block	G9a block	HP1b binding inh
Cc1ccc(CNC(=O)CCn2cc(-c3ccc(C)cc3)nc2-c2ccncc2)cc1	-20%	?	-26%	-6%	45µM*	-4%
CCOc1ccccc1NC(=O)CC1C(=O)NCCN1C(=O)c1ccc(F)cc1 (stereo unspecified)	3%	-9%	-7%	·	4%[59 µM]	12%
NC(=O)[C@@H]1CCCNc2c(I)cc([N+](=O)[O-])cc2C(=O)N[C@@H](CO)C(=O)NCC(=O)N1	-16%	-1%	-6%	-13%	79µM*	45%
COc1cc(NC(=O)c2noc3c2CCC3)c(OC)cc1Cl	-3%	50µM*	45µM*	?	?	?
COc1cc2ccccc2cc1C(=O)N(CCN(C)C)c1nc2c(OC)ccc(OC)c2s1	-22%	?	40µM*	?	45µM*	?
CCOC(=O)CNC(=O)Cn1nc(N2CCN(c3ccccc3)CC2)ccc1=O	-1%	-2%	-11%	·	7%[59 µM]	26%
O=C(Nc1ccc2nc(-c3cccs3)[nH]c2c1)c1ccco1	15%	1%	0%	0%	?	42%
COC(=O)c1ccccc1NC(=S)NC(=O)c1ccc2ccccc2c1	-26%	?	?	?	-18%[59 µM]	?
COC(=O)C1Cc2ccccc2CN1C(=O)CCl (stereo unspecified)	7%	?	?	3%	?	18%
COc1ccc(S(=O)(=O)Nc2ccc(-n3cccc3)cc2)cc1	-7%	71µM*	56µM*	?	50µM*	45µM*
Cc1cc(C)c(S(C)(=O)=O)c(Oc2ccccc2C)n1	-13%	2%	-23%[11.4 µM]	21µM*	10%	-6%
CC1C2(C)OCC(C#N)(C(=N)O2)C1(C#N)C#N (stereo unspecified)	·	1%	·	·	45µM*	·
CCCCn1c(N)c(N(CCOC)C(=O)c2cc(S(=O)(=O)N3CCOCC3)ccc2Cl)c(=O)[nH]c1=O	0%	·	-10%	-4%	·	20%
CCN1C(=O)N[C@@H](CCc2ccccc2)C(C(C)=O)=C1C	?	·	?	27µM*	·	11%
Cc1cccc(N2CCN(Cc3ccc(Br)o3)CC2)c1C	5%	?	28µM*	-6%	25µM*	-26%
CC1=NN(c2ccccc2)C(=O)/C1=C\c1cc(C)n(C)c1C	-1%	?	-24%	-11%	?	-17%
CCOC(=O)c1ccc(-n2c(CCC(=O)O)ccc2-c2cccs2)cc1	?	?	?	19µM*	22µM*	?
Cn1c(SCC(=O)Nc2ccc3c(c2)OCCO3)nnc1C1CC1	15%	-5%	-9%	0%	0%	17%
Cc1cc2c(OCC(CNC(C)(C)C)OC(=O)c3ccccc3)cccc2[nH]1 (stereo unspecified)	-2%	·	·	·	16µM*	·
